Data: the supplement of paper PMC6555819

Tests used:
Experiment in all cases: PBM binding z-score (relative to random genomic background probes); higher = stronger binding; sequences stand for … in GC…GCGATTGACAGCGTAGAATGAAGG
[1] = test system: PPARg:RXRa DBDmut IVT, anti-RXR (DBD mutation: RXRa K156A/R161A, NR concentration 270 nM, RXRa partner concentration 90 nM)
Procedure, shortened: (§1)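 Antibodies against each partner of ligand-free nuclear receptor dimers (one per run) detected binding on custom Agilent 4×180K protein-binding microarrays after 1 h incubation. The double-stranded probes had 34-nt variable regions carrying direct-repeat seeds, single-nucleotide variants, half-site ablations and random human genomic background sequences. Binding z-scores, from regression-normalized fluorescence, use the random background probes as reference.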

[2] = test system: PPARg:RXRa IVT, anti-PPARg (NR concentration 270 nM, RXRa partner concentration 90 nM)
Procedure, shortened: as §1

[3] = test system: PPARg DBDmut:RXRa IVT, anti-PPARg (DBD mutation: PPARg1 K132A/R137A, NR concentration 270 nM, RXRa partner concentration 90 nM)
Procedure, shortened: as §1

[4] = test system: PPARg DBDmut IVT, anti-PPARg (DBD mutation: PPARg1 K132A/R137A, NR concentration 270 nM)
Procedure, shortened: as §1

[5] = test system: PPARg homodimer (NR concentration 180 nM)
Procedure, shortened: as §1

[6] = test system: PXR:RXRa (NR concentration 270 nM, RXRa partner concentration 90 nM)
Procedure, shortened: as §1

[7] = test system: PXR homodimer (NR concentration 270 nM)
Procedure, shortened: as §1

[8] = test system: RARa:RXR (NR concentration 270 nM, RXRa partner concentration 90 nM)
Procedure, shortened: as §1

[9] = test system: RARa homodimer (NR concentration 270 nM)
Procedure, shortened: as §1

[10] = test system: RARb:RXRa (NR concentration 270 nM, RXRa partner concentration 90 nM)
Procedure, shortened: as §1

[11] = test system: RARb homodimer (NR concentration 270 nM)
Procedure, shortened: as §1

[12] = test system: RARg:RXRa (NR concentration 270 nM, RXRa partner concentration 90 nM)
Procedure, shortened: as §1

[13] = test system: RARg homodimer (NR concentration 270 nM)
Procedure, shortened: as §1

[14] = test system: RXRa DBDmut IVT, anti-RXR (DBD mutation: RXRa K156A/R161A, NR concentration 90 nM)
Procedure, shortened: as §1

[15] = test system: RXRa homodimer (NR concentration 180 nM)
Procedure, shortened: as §1

[16] = test system: THRa:RXRa (NR concentration 90 nM, RXRa partner concentration 90 nM)
Procedure, shortened: as §1

[17] = test system: THRa homodimer (NR concentration 90 nM)
Procedure, shortened: as §1

[18] = test system: VDR:RXRa (NR concentration 270 nM, RXRa partner concentration 90 nM)
Procedure, shortened: as §1

[19] = test system: VDR homodimer (NR concentration 270 nM)
Procedure, shortened: as §1

| Sequence | PBM binding z-score [1] | PBM binding z-score [2] | PBM binding z-score [3] | PBM binding z-score [4] | PBM binding z-score [5] | PBM binding z-score [6] | PBM binding z-score [7] | PBM binding z-score [8] | PBM binding z-score [9] | PBM binding z-score [10] | PBM binding z-score [11] | PBM binding z-score [12] | PBM binding z-score [13] | PBM binding z-score [14] | PBM binding z-score [15] | PBM binding z-score [16] | PBM binding z-score [17] | PBM binding z-score [18] | PBM binding z-score [19] |
| --- | --- | --- | --- | --- | --- | --- | --- | --- | --- | --- | --- | --- | --- | --- | --- | --- | --- | --- | --- |
| ATATGTAGGTTATCGGGTTATTCAGTTTGCGCAT | 7.05 | 7.32 | 2.24 | 2.13 | 2.36 | 1.88 | 1.38 | 1.79 | 2.46 | 1.11 | 1.48 | 1.3 | 1.01 | 1.14 | 1.6 | 1.78 | 1.58 | 3.47 | 2.11 |
| CAAACTAGGTCACGATAGGTCAAAGTCGAATGAC | 8.73 | 9.21 | 3.89 | 2.14 | 4.63 | 5.42 | 0.73 | 5.95 | 1.74 | 4.88 | 4.88 | 6.44 | 6.71 | 2.13 | 5.99 | 4.65 | 2.39 | 5.51 | 2.02 |
| TCTTGTAGATCAACAGGAGGTTCAGAAAGATCGA | 1.5 | 0.779 | 0.136 | 0.251 | -0.725 | 0.256 | -0.264 | 0.00715 | -0.572 | 0.0281 | -0.296 | 0.00148 | -0.0996 | 0.388 | 0.331 | 0.0407 | -1 | 0.595 | 0.524 |
| GCTAGCACGCCATTTGGGTCACTCAATGACGGGC | 0.446 | 1.27 | -1.77 | -1.29 | -0.0391 | 0.0907 | -0.533 | 0.592 | -0.962 | 0.997 | 1.32 | 0.76 | 0.779 | -0.343 | 0.832 | 1.5 | 0.413 | -0.0776 | -0.357 |
| CCTAGCAGGCCCGGGTCACTCAAGCATTTCGCTT | -0.956 | -0.289 | -1.26 | -1.82 | 0.788 | 1.78 | -0.484 | 2.49 | -0.473 | 1.63 | 2.02 | 1.96 | 1.46 | -0.519 | 2.43 | 2.71 | 1.3 | 1.43 | 0.294 |
| CCGACTGGGGCAATGGTTACCATACTCAGTACGA | 3.21 | 3.14 | -0.545 | -0.357 | 0.166 | -0.648 | -0.201 | -0.309 | -0.393 | 0.161 | -0.241 | -0.0332 | 0.28 | -0.545 | 0.082 | -0.548 | -0.465 | -0.604 | -0.489 |
| CCTGACAGGTGAAAGGTAACTCAGTCTGGTACGC | 2.33 | 2.82 | -0.213 | -0.0292 | 0.546 | 0.876 | -0.396 | 1.84 | 0.115 | 1.3 | 0.705 | 1.41 | 0.684 | -0.145 | 1.95 | 0.905 | -0.332 | 0.319 | -0.107 |
| TCGAGTAGGTTTGTCGGGGCATTCAGCCAACATA | 0.713 | 0.173 | -1.6 | -0.328 | 0.186 | 0.311 | -0.236 | 0.224 | -0.837 | 0.0444 | 0.429 | -0.206 | -0.592 | 0.805 | -0.149 | 0.462 | 0.392 | 0.467 | 0.461 |
